FECH block: inhibitors of human ferrochelatase, primary screen, biochemical, purified FECH, Ni-mesoporphyrin absorbance; Ferrochelatase, mitochondrial (Homo sapiens), P22830; Ni-mesoporphyrin absorbance 550 nm; calls only at 10 µM (by protocol); 20,000 compounds, 3.3% hits;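 active means enzyme reaction rate more than 3 SD below the solvent-only control wells on the same plate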;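 further: lower slope than DMSO wells means FECH inhibition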
* hit, by the source's call. The sample as a whole holds a higher share of hits than the screen did.

Screening CCOc1ccccc1N(Cc1nc2nc(C)cc(=O)n2[nH]1)C(=O)c1ccccc1F returned FECH block inactive.
`CCCc1cnc(C)nc1-c1cccc(NC(C)=O)c1` gave FECH block active.
`Cc1nnnn1-c1cccc(-c2n[nH]c(Cc3ccccc3)n2)c1` gave FECH block inactive.
`CCCc1c(C)nc2ncnn2c1Sc1ccccc1NC(=O)Nc1ccc(Cl)cc1` gave FECH block inactive.
For Cc1nc(CN2CCC=C(CCNC(=O)N3CCOCC3)C2)no1 the results were FECH block inactive.
Screening CCN(Cc1ccncc1)Cc1ccc(Sc2ncccn2)o1 returned FECH block inactive.
Screening CCc1cc(Sc2ccc(NC(=O)c3ccc(C(C)(C)C)cc3)cc2)n2ncnc2n1 returned FECH block inactive.
For O=S(=O)(NCc1nc2cccnc2n1C1CCCCC1)c1ccc(Cl)cc1 the results were FECH block inactive.
For Cc1ccc(C(=O)Nc2nc3n(n2)C(c2ccc(F)cc2)C=C(c2ccc(C)cc2)N3)cc1 (centres undefined) the results were FECH block inactive.
Screening Cc1ccc(-c2cc(N3CCN(S(=O)(=O)c4ccc(Br)cc4)CC3)ncn2)cc1 returned FECH block active.
`CCOC(=O)c1cc2ccsc2n1CC(=O)Nc1ccccc1C(=O)OC` gave FECH block inactive.
`O=C(O)CCCC(=O)Nc1nc2n(n1)C(c1ccc(Cl)cc1)C=C(c1ccc(Cl)cc1)N2` (centres undefined) gave FECH block inactive.
For O=S(=O)(Nc1nc2n(n1)C(c1ccc(F)cc1)C=C(c1ccccc1)N2)c1ccccc1 (centres undefined) the results were FECH block inactive.
`COc1ccc(N2C(=O)CCS2(=O)=O)cc1S(=O)(=O)NCc1ccc(C)cc1` gave FECH block inactive.
CCc1cc(Sc2ccccc2NC(=O)Cc2cccc(OC)c2)n2nc(C)nc2n1 was read as FECH block inactive.
Cc1ccc(Cl)cc1NCc1cc(=O)n2[nH]c(NCc3ccccc3)nc2n1 was read as FECH block active.
`Cc1ccc2cc(-c3nccn3CCN(C)C)c(N3CCOCC3)nc2c1` gave FECH block inactive.
O=C(NC1CC1)C1CCN(c2ccc(-c3cccs3)nn2)CC1 was read as FECH block inactive.
Screening CCC(=O)Nc1ccccc1-c1nnc(SC(CC)C(=O)Nc2cc(OC)cc(OC)c2)[nH]c1=O (centres undefined) returned FECH block inactive.
`O=C(CCC(=O)N1CCc2cc(S(=O)(=O)NCc3ccc(F)cc3)ccc21)N1CCOCC1` gave FECH block inactive.
For Cc1ccc(-n2ncc3c(-n4nc(C)cc4NC(=O)CCC4CCCC4)ncnc32)c(C)c1 the results were FECH block inactive.
